Drawing on PMC8384837, “Expanding the binding specificity for RNA recognition by a PUF domain”, this text covers binding signal for 9 sequences.

Test in all cases: yeast three-hybrid, YBZ-1, SC-Leu-His + 0.5 mM 3-AT, 4 days
Common to all, as to settings: tags: N-Gal4 AD-HA kept; label: inside an RPR1-promoter hybrid RNA with tandem MS2 sites; ssRNA

Test [1] concerns the target PUM1 PUF domain R3-TAQ (Homo sapiens, UniProt Q14671 828-1176, C935T;R936A). An outline of the steps:
(§1)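 Each repeat of the Pumilio-1 PUF domain was randomized at its three base-contacting residues, and these libraries were co-expressed from a centromeric plasmid with matching RNA elements in strain YBZ-1. After four days on SC-Leu (input) or SC-Leu-His + 0.5 mM 3-AT (selection), the repeat regions were PCR-amplified and Illumina-sequenced. The interaction score compares variant frequency between input and selection as a log change, computed in log2 with a pseudocount of 1 for absent variants.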

Test [2] deals with PUM1 PUF domain R3-DYE (Homo sapiens, UniProt Q14671 828-1176, C935D;R936Y;Q939E). An outline of the steps:
as §1

In test [3] the target is PUM1 PUF domain R5-RAG (Homo sapiens, UniProt Q14671 828-1176, C1007R;R1008A;Q1011G). In outline: as §1
Test [4] deals with PUM1 PUF domain R5-RRK (Homo sapiens, UniProt Q14671 828-1176, C1007R;Q1011K). An outline of the steps: as §1
For test [5], the target named is PUM1 PUF domain R3-IFG (Homo sapiens, UniProt Q14671 828-1176, C935I;R936F;Q939G). An outline of the steps: as §1
Test [6] has as its target PUM1 PUF domain R4-MPV (Homo sapiens, UniProt Q14671 828-1176, N971M;H972P;Q975V). An outline of the steps:
as §1

Test [7] addresses PUM1 PUF domain R3-PFL (Homo sapiens, UniProt Q14671 828-1176, C935P;R936F;Q939L). In outline: as §1
The target in test [8] is PUM1 PUF domain R1-RTW (Homo sapiens, UniProt Q14671 828-1176, S863R;R864T;Q867W). In outline:
as §1

The target of test [9] is PUM1 PUF domain R2-EWE (Homo sapiens, UniProt Q14671 828-1176, N899E;Y900W;Q903E). In outline: as §1
Test [10] has as its target PUM1 PUF domain R5-KAG (Homo sapiens, UniProt Q14671 828-1176, C1007K;R1008A;Q1011G). In outline: as §1

In the case of “GGCUAGAACUAGUGGAUCCCCCGGCGCCCGGCGGCUCGAGCCCGGGUAAGUGUAAAUAGUCUGCAUGCCGCCGGGCGCCAUGCCUGCAGGUCGACUCUAGAAAACAUG”, the binding signal was 4.25 log2 enrichment (interaction score) in [1]; 3.76 log2 enrichment (interaction score) in test [2]; 0.1 log2 enrichment (interaction score) in [3]; 1.82 log2 enrichment (interaction score) in [4]; 3.21 log2 enrichment (interaction score) in [5]; 2.14 log2 enrichment (interaction score) in test [6]. In [7], the binding signal was 3.64 log2 enrichment (interaction score).
As for “GGCUAGAACUAGUGGAUCCCCCGGCGCCCGGCGGCUCGAGCCCGGGUAAGUGUAAAUUGUCUGCAUGCCGCCGGGCGCCAUGCCUGCAGGUCGACUCUAGAAAACAUG”, the binding signal in [8] is 3 log2 enrichment (interaction score).
As to “GGCUAGAACUAGUGGAUCCCCCGGCGCCCGGCGGCUCGAGCCCGGGUAAGUGUAAUUAGUCUGCAUGCCGCCGGGCGCCAUGCCUGCAGGUCGACUCUAGAAAACAUG”, the figures for the binding signal in test [5] and in test [7] were 3.79 log2 enrichment (interaction score) and 4.55 log2 enrichment (interaction score), respectively.
“GGCUAGAACUAGUGGAUCCCCCGGCGCCCGGCGGCUCGAGCCCGGGUAAGUGUAAAGAGUCUGCAUGCCGCCGGGCGCCAUGCCUGCAGGUCGACUCUAGAAAACAUG”: in [9], the binding signal was 3.45 log2 enrichment (interaction score).
Consider “GGCUAGAACUAGUGGAUCCCCCGGCGCCCGGCGGCUCGAGCCCGGGUAAGUGUAAGUAGUCUGCAUGCCGCCGGGCGCCAUGCCUGCAGGUCGACUCUAGAAAACAUG”, for which the binding signal in test [5] is 5.86 log2 enrichment (interaction score).
As to “GGCUAGAACUAGUGGAUCCCCCGGCGCCCGGCGGCUCGAGCCCGGGUAAGUGUAUAUAGUCUGCAUGCCGCCGGGCGCCAUGCCUGCAGGUCGACUCUAGAAAACAUG”, the binding signal in test [6] was 3.02 log2 enrichment (interaction score).
Take “GGCUAGAACUAGUGGAUCCCCCGGCGCCCGGCGGCUCGAGCCCGGGUAAGUGUGAAUAGUCUGCAUGCCGCCGGGCGCCAUGCCUGCAGGUCGACUCUAGAAAACAUG”: the binding signal in test [3] was 0.18 log2 enrichment (interaction score); in test [4], 1.4 log2 enrichment (interaction score).
In the same order, the values of “GGCUAGAACUAGUGGAUCCCCCGGCGCCCGGCGGCUCGAGCCCGGGUAAGUGUUAAUAGUCUGCAUGCCGCCGGGCGCCAUGCCUGCAGGUCGACUCUAGAAAACAUG” are 3.37 log2 enrichment (interaction score) and 4.7 log2 enrichment (interaction score).
For “GGCUAGAACUAGUGGAUCCCCCGGCGCCCGGCGGCUCGAGCCCGGGUAAGUGUCAAUAGUCUGCAUGCCGCCGGGCGCCAUGCCUGCAGGUCGACUCUAGAAAACAUG”, the binding signal in [3] was 3.6 log2 enrichment (interaction score); in test [4] it was 4.43 log2 enrichment (interaction score); in [10], 2.58 log2 enrichment (interaction score).
